A selection: hits, their analogues and other compounds. The true share with any hit is near 12%.
JMJD2A Tudor: JMJD2A Tudor domain (human) inhibition | AlphaScreen JMJD2A-Tudor / H3K4me3 peptide binding | Potency, µM (doses to about 114 µM), inactives show top-dose activity change, negative = inhibition, hits mostly inhibitors | 390,000 tested, 4.4% active | AID 504339; also: % is scaled to controls: 0 for no effect and ±100 for the full control effect; nearly all actives have a fitted effect of over 50% in size
BAZ2B inh: BAZ2B (human) inhibition; Q9UIF8; AlphaScreen BAZ2B-H3K14Ac peptide displacement; Potency, µM (highest dose often 114 µM), for inactives: at the highest dose activity change, negative = inhibition, most hits filed as inhibitors; 360,000 tested, 4.4% active; AID 504333; also: % is scaled to controls: 0 for no effect and ±100 for the full control effect; nearly all actives have a fitted effect of over 60% in size
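AlphaScreen displacement: compounds (up to 110uM) incubated 30 min at room temperature with a preformed 50 nM BAZ2B/50 nM biotinylated H3K14Ac peptide complex in PBS pH 7.4 with Tween-20. Donor and acceptor beads at 10 ug/mL final added, 20 min light-protected before reading.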
G9a inh: blocks human histone lysine methyltransferase G9a. Q96KQ7. G9a H3K9 monomethylation, AlphaScreen, 2 h. Potency, µM (titrated, usually from 102 µM), without a hit: top-dose activity, negative = inhibition, most hits filed as inhibitors. 350,000 tested, 8.8% active; also: % is scaled to controls: 0 for no effect and ±100 for the full control effect; nearly all actives have a fitted effect of over 75% in size
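G9a (20 nM) was preincubated 15 min with compound, then reacted 2 h at room temperature with 500 nM biotin-H3K9 peptide and 20 µM SAM. Monomethyl-H3K9 detected by AlphaScreen using anti-H3K9me1 antibody.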
L3MBTL1 block: L3MBTL1 (human) inhibition; AlphaScreen L3MBTL1–H3K9me1 peptide binding; Potency, µM (top dose mostly 57.1 µM), inactives show at the top dose activity, negative = inhibition, most hits filed as inhibitors; 230,000 tested, 0.66% active; AID 485360; also: % is scaled to controls: 0 for no effect and ±100 for the full control effect; nearly all actives have a fitted effect of over 60% in size
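Read-out is AlphaScreen signal from streptavidin donor and nickel chelate acceptor beads (10 ug/mL final each) bridging L3MBTL1 (50 nM) and biotinylated K9-monomethylated H3(1-15) peptide (75 nM), after 30 min compound exposure at room temperature.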
Sfp PPTase inh: blocks B. subtilis Sfp PPTase activity; 310,000 tested, 3.5% active; AID 1490; Biochemical Sfp PPTase activity, qHTS; Potency, µM, for the others: largest response in the series, negative = inhibition, actives largely listed as inhibitors;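 also: the enzyme is Sfp with the accession as filed and its product quenches rhodamine fluorescence; 0% = enzyme reaction without inhibitor and -100% = no enzyme wells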
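Buffer: 50 mM Hepes-Na pH 7.6, 10 mM MgCl2, 0.01% Nonidet P-40, 0.01% BSA. Enzyme 15 nM, pre-exposed to compound 15 min; substrates then added and fluorescence change tracked over 30 min.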
HP1b binding inh: blocks HP1-beta chromodomain binding to methylated histone tails | AlphaScreen HP1-beta / biotin-H3K9me3 peptide binding | Potency, µM (titrated, usually from 114 µM), without a hit: top-dose activity change, negative = inhibition, hits mostly inhibitors | AID 540317 | 390,000 tested, 0.56% active | P83916; also: nearly all actives have a fitted effect of over 70% in size
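Compound inhibition of the preformed complex between 50 nM HP1-beta and 50 nM biotinylated H3K9me3 peptide was read by AlphaScreen. Buffer was PBS pH 7.4 with 0.01% Tween-20. Incubations ran 30 min at room temperature, with 10 ug/mL donor/acceptor beads.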
* marks the source's active call; other numbers are inactive results; u = inconclusive; x = not tested or not shown; [ ] = another dose, or the depositor's remark. Calls follow the shape of the dose curve; as a rule, active = well fitted curve in the direction sought with a large enough effect; inconclusive = small, poorly fitted or top-dose-only effect, or another doubt; inactive = no such curve, though single readings can be large; an effect the other way counts as inactive or inconclusive. Potency is read from the fitted curve at half-maximal effect.

SMILES	JMJD2A Tudor	BAZ2B inh	G9a inh	L3MBTL1 block	Sfp PPTase inh	HP1b binding inh
COc1ccccc1-c1ocnc1C(=O)N1CCN(C(=O)C(c2ccccc2)c2ccccc2)CC1	-14%	-1%	-2%[59 µM]	x	89µM*	-12%
Cc1ccc(CNc2nc3ccc(C)cc3n3cnnc23)cc1	-36%	-3%	50µM*	x	u	10%
CCc1ccc(S(=O)(=O)c2nnn(-c3cccc(C)c3)c2N)cc1	0%	5%	4%[59 µM]	x	x	34%
CCN(c1ccccc1)S(=O)(=O)c1ccc(C(=O)NC2CCN(Cc3ccccc3)CC2)cc1	-31%	x	x	2%	x	30%
CSc1c[n+]2c(n1C)CCC2	32µM*	13%	u	-2%	10%	6%
Cc1ccc(C(NC(=O)N2CC(C)OC(C)C2)C(Cl)Cl)cc1F (stereo not given)	-8%	34%	79µM*	21%	7%	43%
COc1ccc(CNC(=O)C(Cc2ccccc2)NS(=O)(=O)c2ccc3c(c2)CCN3C(C)=O)cc1 (stereo not given)	-19%	x	10%[59 µM]	x	x	32%
CCOC(=O)c1sc(NC(=O)c2cc(CC)on2)c(C(=O)OCC)c1C	4%	3%	-3%[59 µM]	x	x	50%
Cc1cc(C)cc(NC(=O)Cc2noc3ccccc23)c1	-18%	-12%	-2%[59 µM]	x	x	21%
COC(=O)C/C=C/[C@@H](C)[C@H](O)c1ccccc1Br	x	x	x	x	-13%	x
Cc1ccc(C(=O)CSc2ncnc3ccccc23)o1	-4%	-20%	25µM*	-8%	u	-2%
O=C(COC(=O)c1ccc(-c2ccc([N+](=O)[O-])cc2)o1)NC(=O)NC1CCCCC1	-31%	-6%	40µM*	-14%	u	-11%
Cn1cc([C@@H]2C[C@H]3CN(Cc4cccc(Cl)c4)C(=O)[C@]34CCCN24)c2ccccc21	-29%	-30%	50µM*	-19%	-9%	16%
CC(C)C(=O)Nc1cccc(N2CCN(CCCN3C(=O)C4CCCCN4C3=O)CC2)c1 (stereo not given)	79µM*	x	x	x	x	18%
COc1ccc(CNCCC(c2ccc(OC)cc2)c2ccccc2OC)cc1 (stereo not given)	-25%	-15%	16%	x	-2%	52%
COc1ccc(C(=O)N2CCC3(CC2)CCN(c2ccncc2)CC3)cc1	x	x	-2%[12.7 µM]	x	24%	x
CC1CCN(CCOc2ccc(C(=O)c3ccccc3)cc2)CC1	u	u	7.1µM*	0%	-21%	20%
CCOC(=O)CSc1nc2ccc(NC(=O)c3ccccc3)cc2s1	-5%	-3%	u	x	x	48%
C/C=C/c1ccc(OCCOc2cc(C=O)ccc2OC)c(OC)c1	11%	2%	23%	9%	2%	58%
CCN(CC)CCNC(=O)c1ccc(NS(C)(=O)=O)cc1	x	x	-6%[59 µM]	x	x	x
Cc1csc(N/N=C\c2cccnc2)n1	-14%[11.4 µM]	x	45µM*	x	56µM*	9%
CC(C)(C)NC(=S)NNC(=O)[C@H]1C[C@@H]1c1ccccc1	-12%	-2%	13%[59 µM]	4%	23%	40%
Cc1c(C2=CCN(S(=O)(=O)c3ccc(Cl)cc3)CC2)c2ccccc2n1CC(=O)N1CCCC1	-25%	u	-5%[59 µM]	x	x	13%
CC(=O)N1CCN(S(=O)(=O)c2ccc3c(c2)CC(=O)N3)CC1	-26%[229 µM]	5%	-26%[12.7 µM]	-16%	x	47%
CCc1nc2sc3c(O)cc(=O)[nH]c3c2cc1C	-9%	0%	45µM*	x	u	41%
SMILES	JMJD2A Tudor	BAZ2B inh	G9a inh	L3MBTL1 block	Sfp PPTase inh	HP1b binding inh
O=C(O)c1cccc(Cn2c(Cl)c(/C=N/NC(=O)c3ccc(O)cc3)sc2=O)c1	-11%	-14%	u	x	25%	10%
CCCCN(Cc1ccccc1)S(=O)(=O)c1cc(Br)cc2c1N(C(C)=O)CC2	-5%	0%	-35%[59 µM]	x	x	11%
CCOC(=O)c1c(C)[nH]c(C=Nc2ccccc2)c1O	x	u	u	-6%	40µM*	x
OCCN(Cc1ccccc1)CC1CC=CCC1 (stereo not given)	10µM*	79µM*	10µM*	-2%	-16%	u
COc1cc(/C=C2/C(=N)N3C(=NC2=O)SN=C3S(C)(=O)=O)ccc1OC(=O)c1ccco1	u	u	u	x	-15%	5%
COc1ccc(CCNC(=O)c2sc3nc4n(c(=O)c3c2C)CCC4)cc1	-5%	7%	-38%	-3%	x	15%
O=C(NCc1cccnc1)c1cc2nc(-c3cccs3)cc(C(F)(F)Cl)n2n1	-6%	-36%	50µM*	5%	-10%	45%
c1ccc(-c2ccccc2OCCOCCN2CCNCC2)cc1	-2%	22µM*	x	-1%	20µM*	-7%
CN(C)C(=O)c1ccc(N=Nc2c(O)c3ccccc3[nH]c2=O)cc1	-16%	x	x	x	x	-13%

Assay outcomes (PubChem BioAssay)
